{"source": "the supplement of paper PMC8728848", "experiment_in_all_cases": "glycan array binding signal (z-score within array); higher = stronger binding", "conditions_in_all_cases": "glycan notation: IUPAC condensed, linker removed", "key": {"[1]": {"molecular_target": "Neu5Ac(a2-3)Gal(b1-3)GlcNAc(b1-2)Man(a1-3)[Neu5Ac(a2-3)Gal(b1-3)GlcNAc(b1-2)Man(a1-6)]Man(b1-4)GlcNAc(b1-4)GlcNAc", "summary_of_the_method": "(§1)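 From the Consortium for Functional Glycomics database, 3228 arrays were curated, keeping only those whose protein sequence was available. Binding is given as a within-array Z-score averaged across arrays sharing a protein sequence and across linkers. Negative Z-scores can be read as non-binding.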"}, "[2]": {"molecular_target": "Neu5Ac(a2-3)Gal(b1-3)GlcNAc(b1-3)GalNAc", "summary_of_the_method": "as §1"}, "[3]": {"molecular_target": "Neu5Ac(a2-3)Gal(b1-4)GlcNAc(b1-2)Man", "summary_of_the_method": "as §1"}, "[4]": {"molecular_target": "Neu5Ac(a2-3)Gal(b1-4)GlcNAc(b1-2)[Neu5Ac(a2-3)Gal(b1-4)GlcNAc(b1-4)]Man(a1-3)[GlcNAc(b1-4)][Neu5Ac(a2-3)Gal(b1-4)GlcNAc(b1-4)Man(a1-6)]Man(b1-4)GlcNAc(b1-4)GlcNAc", "summary_of_the_method": "as §1"}, "[5]": {"molecular_target": "Neu5Ac(a2-3)Gal(b1-4)GlcNAc(b1-3)Gal(b1-4)GlcNAc(b1-3)[Neu5Ac(a2-3)Gal(b1-4)GlcNAc(b1-3)Gal(b1-4)GlcNAc(b1-6)]GalNAc", "summary_of_the_method": "as §1"}, "[6]": {"molecular_target": "Neu5Ac(a2-3)Gal(b1-4)[Fuc(a1-3)]GlcNAc(b1-3)GalNAc", "summary_of_the_method": "as §1"}, "[7]": {"molecular_target": "Neu5Ac(a2-3)Gal6S(b1-4)GlcNAc", "summary_of_the_method": "as §1"}, "[8]": {"molecular_target": "Neu5Ac(a2-6)Gal(b1-4)GlcNAc(b1-2)Man(a1-3)Man(b1-4)GlcNAc(b1-4)GlcNAc", "summary_of_the_method": "as §1"}, "[9]": {"molecular_target": "Neu5Ac(a2-6)Gal(b1-4)GlcNAc(b1-3)Gal(b1-3)GlcNAc", "summary_of_the_method": "as §1"}, "[10]": {"molecular_target": "Neu5Ac(a2-6)GlcNAc(b1-4)GlcNAc(b1-4)GlcNAc", "summary_of_the_method": "as §1"}, "[11]": {"molecular_target": "Neu5Gc(a2-3)Gal(b1-4)GlcNAc", "summary_of_the_method": "as §1"}, "[12]": {"molecular_target": "Fuc(a1-2)Gal(b1-3)GalNAc(b1-3)Gal(a1-4)Gal(b1-4)Glc", "summary_of_the_method": "as §1"}, "[13]": {"molecular_target": "Fuc(a1-2)[GalNAc(a1-4)]Gal(b1-4)GlcNAc", "summary_of_the_method": "as §1"}, "[14]": {"molecular_target": "Fuc(a1-3)[Gal(b1-4)]GlcNAc(b1-4)Gal(b1-4)[Fuc(a1-3)]GlcNAc", "summary_of_the_method": "as §1"}, "[15]": {"molecular_target": "Fuc(a1-3)[Gal3S(b1-4)]GlcNAc", "summary_of_the_method": "as §1"}, "[16]": {"molecular_target": "Gal(b1-3)GlcNAc", "summary_of_the_method": "as §1"}, "[17]": {"molecular_target": "Gal(b1-4)GlcNAc(b1-3)Gal(b1-4)GlcNAc(b1-3)Gal(b1-4)GlcNAc", "summary_of_the_method": "as §1"}, "[18]": {"molecular_target": "Gal3S(b1-4)Glc6S", "summary_of_the_method": "as §1"}, "[19]": {"molecular_target": "Gal3S6S(b1-4)GlcNAc6S", "summary_of_the_method": "as §1"}, "[20]": {"molecular_target": "Gal6S(b1-4)Glc", "summary_of_the_method": "as §1"}, "[21]": {"molecular_target": "Gal6S(b1-4)Glc6S", "summary_of_the_method": "as §1"}, "[22]": {"molecular_target": "GalNAc(a1-3)GalNAc", "summary_of_the_method": "as §1"}, "[23]": {"molecular_target": "Glc(a1-6)Glc(a1-6)Glc", "summary_of_the_method": "as §1"}, "[24]": {"molecular_target": "GlcNAc(b1-4)GlcNAc(b1-4)GlcNAc(b1-4)GlcNAc(b1-4)GlcNAc", "summary_of_the_method": "as §1"}, "[25]": {"molecular_target": "Kdn(a2-3)Gal(b1-4)GlcNAc", "summary_of_the_method": "as §1"}, "[26]": {"molecular_target": "Neu5Ac(a2-3)Gal(b1-4)GlcNAc(b1-2)Man(a1-3)[GlcNAc(b1-2)Man(b1-4)GlcNAc(b1-2)Man(a1-6)]Man(b1-4)GlcNAc(b1-4)GlcNAc", "summary_of_the_method": "as §1"}, "[27]": {"molecular_target": "Neu5Ac(a2-6)Gal(b1-4)GlcNAc(b1-3)Gal(b1-4)[Fuc(a1-3)]GlcNAc(b1-3)Gal(b1-4)[Fuc(a1-3)]GlcNAc", "summary_of_the_method": "as §1"}, "[28]": {"molecular_target": "Neu5Ac(a2-8)Neu5Ac(a2-3)[GalNAc(b1-4)]Gal(b1-4)Glc", "summary_of_the_method": "as §1"}}, "note": "This is one part of a sample in which the strongest signals are shown more often than they occur.", "data": [{"binder": "PfulAvr4 2 (Pseudocercospora fuligena) (protein) HHHHHHDYKDDDDKAKPIKPFACPPKDFTTTKCQGPVDCLYANPLSCLGYIQCVCDDDACSTATPYAKSCPTGLAWVEKLKRCDGIKKSACPKKMYEGS", "values": [{"measurement": "glycan array binding signal (z-score)", "setting": "[1]", "value": 7.16}, {"measurement": "glycan array binding signal (z-score)", "setting": "[2]", "value": -0.01}, {"measurement": "glycan array binding signal (z-score)", "setting": "[3]", "value": 5.08}, {"measurement": "glycan array binding signal (z-score)", "setting": "[4]", "value": -0.253}, {"measurement": "glycan array binding signal (z-score)", "setting": "[5]", "value": -0.158}, {"measurement": "glycan array binding signal (z-score)", "setting": "[6]", "value": 0.545}, {"measurement": "glycan array binding signal (z-score)", "setting": "[7]", "value": -0.482}, {"measurement": "glycan array binding signal (z-score)", "setting": "[8]", "value": -0.224}, {"measurement": "glycan array binding signal (z-score)", "setting": "[9]", "value": -0.344}, {"measurement": "glycan array binding signal (z-score)", "setting": "[10]", "value": 3.75}, {"measurement": "glycan array binding signal (z-score)", "setting": "[11]", "value": -0.214}]}, {"binder": "CBM32-1 (Clostridium perfringens) (protein) MGSSHHHHHHSSGLVPRGSHMASGVEITEGVTVTAKGNTEGNTADLAIDGDLSTYWESSNDYKWIEVDLGGIYELSKIEIFNKDEAVYKYNIYASEDGENFNKIAYKNNDNVSDSNGNVHTIDNVRAGKIRIDVVQNSNSDRVNIAEINVFG", "values": [{"measurement": "glycan array binding signal (z-score)", "setting": "[12]", "value": -0.205}, {"measurement": "glycan array binding signal (z-score)", "setting": "[13]", "value": 0.059}, {"measurement": "glycan array binding signal (z-score)", "setting": "[14]", "value": 0.331}, {"measurement": "glycan array binding signal (z-score)", "setting": "[15]", "value": -0.283}, {"measurement": "glycan array binding signal (z-score)", "setting": "[16]", "value": -0.333}, {"measurement": "glycan array binding signal (z-score)", "setting": "[17]", "value": 0.889}, {"measurement": "glycan array binding signal (z-score)", "setting": "[18]", "value": 3.21}, {"measurement": "glycan array binding signal (z-score)", "setting": "[19]", "value": 5.08}, {"measurement": "glycan array binding signal (z-score)", "setting": "[20]", "value": 0.513}, {"measurement": "glycan array binding signal (z-score)", "setting": "[21]", "value": 4.39}, {"measurement": "glycan array binding signal (z-score)", "setting": "[22]", "value": -0.173}, {"measurement": "glycan array binding signal (z-score)", "setting": "[23]", "value": -0.279}, {"measurement": "glycan array binding signal (z-score)", "setting": "[24]", "value": 5.14}, {"measurement": "glycan array binding signal (z-score)", "setting": "[25]", "value": -0.439}, {"measurement": "glycan array binding signal (z-score)", "setting": "[26]", "value": 3.77}, {"measurement": "glycan array binding signal (z-score)", "setting": "[27]", "value": 0.193}, {"measurement": "glycan array binding signal (z-score)", "setting": "[28]", "value": -0.358}]}]}
